The record followed here is article PMC8384837, “Expanding the binding specificity for RNA recognition by a PUF domain”.

Holding throughout (assay): yeast three-hybrid, YBZ-1, SC-Leu-His + 0.5 mM 3-AT, 4 days
Holding throughout (conditions): tags: N-Gal4 AD-HA kept; label: inside an RPR1-promoter hybrid RNA with tandem MS2 sites; ssRNA

The target of test [1] is PUM1 PUF domain R8-KHW (Homo sapiens, UniProt Q14671 828-1176, N1122K;Y1123H;Q1126W). In short, it runs like this: (§1)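 The interaction score is the log change in how often each variant appears, from input to selection. Frequencies came from PCR-amplified, Illumina-sequenced repeat regions of Pumilio-1 PUF domain libraries grown in strain YBZ-1 (LexA–MS2 coat fusion, HIS3 reporter) alongside matching RNA elements. Input plates were SC-Leu and selection plates were SC-Leu-His + 0.5 mM 3-AT, each for four days, and the log2 calculation used a pseudocount of 1 where a variant was absent.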

Test [2] has as its target PUM1 PUF domain R3-APA (Homo sapiens, UniProt Q14671 828-1176, C935A;R936P;Q939A). In short, it runs like this: as §1
Test [3] has as its target PUM1 PUF domain R5-IYG (Homo sapiens, UniProt Q14671 828-1176, C1007I;R1008Y;Q1011G). In short, it runs like this: as §1
Test [4] addresses PUM1 PUF domain R3-SGE (Homo sapiens, UniProt Q14671 828-1176, C935S;R936G;Q939E). In short, it runs like this:
as §1

Test [5] deals with PUM1 PUF domain R3-RRW (Homo sapiens, UniProt Q14671 828-1176, C935R;Q939W). Put shortly: as §1
For test [6], the target named is PUM1 PUF domain R3-EFA (Homo sapiens, UniProt Q14671 828-1176, C935E;R936F;Q939A). Put shortly:
as §1

The target of test [7] is PUM1 PUF domain R3-TSR (Homo sapiens, UniProt Q14671 828-1176, C935T;R936S;Q939R). Put shortly:
as §1

Test [8] deals with PUM1 PUF domain R7-RKL (Homo sapiens, UniProt Q14671 828-1176, S1079R;N1080K;E1083L). Put shortly:
as §1

With “GGCUAGAACUAGUGGAUCCCCCGGCGCCCGGCGGCUCGAGCCCGGGUAAGCGUAAAUAGUCUGCAUGCCGCCGGGCGCCAUGCCUGCAGGUCGACUCUAGAAAACAUG”, the binding signal in test [1] was 5.39 log2 enrichment (interaction score).
Consider “GGCUAGAACUAGUGGAUCCCCCGGCGCCCGGCGGCUCGAGCCCGGGUAAGUGUAAAUAGUCUGCAUGCCGCCGGGCGCCAUGCCUGCAGGUCGACUCUAGAAAACAUG”, for which the results for the binding signal in test [1], in test [2] and in test [3] were 3.88 log2 enrichment (interaction score), 2.14 log2 enrichment (interaction score) and 4.13 log2 enrichment (interaction score), respectively.
“GGCUAGAACUAGUGGAUCCCCCGGCGCCCGGCGGCUCGAGCCCGGGUAAGUGUAAGUAGUCUGCAUGCCGCCGGGCGCCAUGCCUGCAGGUCGACUCUAGAAAACAUG”: in test [4], the binding signal was 4.96 log2 enrichment (interaction score).
Take “GGCUAGAACUAGUGGAUCCCCCGGCGCCCGGCGGCUCGAGCCCGGGUAAGUGUAAUUAGUCUGCAUGCCGCCGGGCGCCAUGCCUGCAGGUCGACUCUAGAAAACAUG”: the figures for the binding signal in test [5], in test [6] and in test [7] were 3.94 log2 enrichment (interaction score), 3.24 log2 enrichment (interaction score) and 2.25 log2 enrichment (interaction score), respectively.
With “GGCUAGAACUAGUGGAUCCCCCGGCGCCCGGCGGCUCGAGCCCGGGUAAGUCUAAAUAGUCUGCAUGCCGCCGGGCGCCAUGCCUGCAGGUCGACUCUAGAAAACAUG”, the binding signal in test [8] was 3.94 log2 enrichment (interaction score).
Turning to “GGCUAGAACUAGUGGAUCCCCCGGCGCCCGGCGGCUCGAGCCCGGGUAAGUUUAAAUAGUCUGCAUGCCGCCGGGCGCCAUGCCUGCAGGUCGACUCUAGAAAACAUG”, the binding signal in test [8] was 4.32 log2 enrichment (interaction score).
